Laboratory results: PubChem BioAssay (NCI)
Compounds without any hit were thinned out: in the full panel of roughly 83,000, 20% have a hit.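 Treatment: one concentration, 48 hours, 96-well format. Scoring: percent growth, with anything below 10 considered active.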 Unmarked numbers belong to inactive results. Activity calls are given as the source filed them.

System: SF-539 CNS
Test: NCI-60 one-dose screen, 48 h (100 = growth as untreated, 0 = no growth, -100 = all killed)
Conditions: 10 µM unless noted

Structure (SMILES) | growth
COc1ccc(/C=C2\C(=O)N(C(=O)c3csc(NC(C)=O)n3)N=C2C)cc1 | 104%
NC(=O)c1c(NC(=O)c2ccc3c(c2)OCO3)sc2c1CCC(=O)C2 | -55.5% (active)
COc1ccc(OC)c(/C=C2\Oc3cc(OCCN4CCCC4)ccc3C2=O)c1 | 84.7%
CCCCNc1nnc(-c2cc(-c3cc4ccccc4o3)nn2-c2ccccc2)o1 | 97.4%
Nc1c(C(=O)Nc2cccc([N+](=O)[O-])c2)sc2nc3c(cc12)C(O)CCC3 (centres undefined) | 37%
O=c1oc2c([nH]c3ccc4ccccc4c32)c2ccccc12 | 102%
CCc1cccc(C)c1NC(=O)c1sc2nc3c(cc2c1N)C(=O)CCC3 | -14.4% (active)
C#CCN1C(=O)/C(=c2\sc3n(c2=O)C2C(NN=3)N(CC)C(=O)N2CC)c2ccccc21 (centres undefined) | -39.7% (active)
OCc1c(-c2ccccc2)nc2sccn12 | 73.7%
C#CCN1C(=O)/C(=c2\sc3n(c2=O)NC2C(N=3)N(CC)C(=O)N2CC)c2ccccc21 (centres undefined) | 38.7%
CSc1nc(-c2cc3ccccc3o2)cc(-c2ccc(Cl)cc2)c1C#N | -7.47% (active)
O=C1CCCCC=C1C[N+](=O)[O-] | 101%
CCCCCCCCCCCCCCCCCCOc1cccc(CCOP(=O)(O)OCC[N+](C)(C)C)c1 | 95.1%
CC[C@H](C)[C@@H]1NC(=O)[C@H]([C@@H](C)O)NC(=O)C(Cc2ccccc2)NC(=O)[C@@H]2CCCN2C(=O)C(C(C)C)NC(=O)C(Cc2ccccc2)NC(=O)CNC(=O)[C@@H]2CCCN2C1=O (some centres undefined) | 83.2%
